# How the values were obtained:
# Experiment in all cases: DAPPL (digital affinity profiling via proximity ligation, sequencing); 10 mM Tris-HCl pH 7.5, 50 mM NaCl, 1 mM DTT, 4% glycerol, room temperature, 30 min; GST-TFs on glutathione beads, 16-mer random dsDNA library, 0.1% formaldehyde crosslink after washing; high values mean tight binding
# Conditions in all cases: protein: recombinant; tags: N-terminal GST; dsDNA, one strand shown
# FLI1 = target: T1, FLI1 (Homo sapiens, UniProt Q01543 1-452)
# T1 sequence: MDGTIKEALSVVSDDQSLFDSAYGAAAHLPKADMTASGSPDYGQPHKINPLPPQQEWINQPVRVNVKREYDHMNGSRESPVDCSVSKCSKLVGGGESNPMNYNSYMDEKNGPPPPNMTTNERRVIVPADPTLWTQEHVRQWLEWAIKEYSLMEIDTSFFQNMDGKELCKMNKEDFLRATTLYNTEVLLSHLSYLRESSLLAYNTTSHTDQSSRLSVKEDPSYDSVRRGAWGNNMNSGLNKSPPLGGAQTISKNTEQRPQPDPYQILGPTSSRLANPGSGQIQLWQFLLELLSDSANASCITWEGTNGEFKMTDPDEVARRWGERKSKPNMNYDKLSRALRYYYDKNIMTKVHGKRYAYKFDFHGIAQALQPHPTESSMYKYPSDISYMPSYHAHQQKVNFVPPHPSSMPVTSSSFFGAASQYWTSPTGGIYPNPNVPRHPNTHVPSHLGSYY
# Procedure, shortened: (§1)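 Binding signal is defined as a hexamer's read frequency for one factor over its frequency for the tag-only sample. To obtain reads, GST-fused human transcription factors were expressed in yeast, captured on glutathione beads, barcoded with DNA and pooled with that sample. Pools met 200 nmole of a 16-mer random double-stranded DNA library in Tris/NaCl/DTT/glycerol buffer for 30 min at room temperature before washing, 0.1% formaldehyde crosslinking, proximity ligation (BsaI/T4 ligase, 1 h, 37 °C), PCR and Illumina NextSeq500 sequencing.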
# ELK1 = target: T2, ELK1 (Homo sapiens, UniProt P19419 1-428)
# T2 sequence: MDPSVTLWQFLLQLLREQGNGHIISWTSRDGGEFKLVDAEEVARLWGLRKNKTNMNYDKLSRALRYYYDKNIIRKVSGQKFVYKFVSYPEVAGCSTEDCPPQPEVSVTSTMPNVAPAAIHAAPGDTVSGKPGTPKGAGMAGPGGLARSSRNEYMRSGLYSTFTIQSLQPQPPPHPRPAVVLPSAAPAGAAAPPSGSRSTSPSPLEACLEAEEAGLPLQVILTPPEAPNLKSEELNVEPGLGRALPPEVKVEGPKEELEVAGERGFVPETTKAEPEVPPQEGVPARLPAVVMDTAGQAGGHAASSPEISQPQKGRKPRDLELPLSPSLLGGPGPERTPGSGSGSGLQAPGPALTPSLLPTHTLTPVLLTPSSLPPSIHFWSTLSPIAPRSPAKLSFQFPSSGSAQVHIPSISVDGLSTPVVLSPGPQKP
# Procedure, shortened: as §1
# GABPA = target: T3, GABPA (Homo sapiens, UniProt Q06546 1-454)
# T3 sequence: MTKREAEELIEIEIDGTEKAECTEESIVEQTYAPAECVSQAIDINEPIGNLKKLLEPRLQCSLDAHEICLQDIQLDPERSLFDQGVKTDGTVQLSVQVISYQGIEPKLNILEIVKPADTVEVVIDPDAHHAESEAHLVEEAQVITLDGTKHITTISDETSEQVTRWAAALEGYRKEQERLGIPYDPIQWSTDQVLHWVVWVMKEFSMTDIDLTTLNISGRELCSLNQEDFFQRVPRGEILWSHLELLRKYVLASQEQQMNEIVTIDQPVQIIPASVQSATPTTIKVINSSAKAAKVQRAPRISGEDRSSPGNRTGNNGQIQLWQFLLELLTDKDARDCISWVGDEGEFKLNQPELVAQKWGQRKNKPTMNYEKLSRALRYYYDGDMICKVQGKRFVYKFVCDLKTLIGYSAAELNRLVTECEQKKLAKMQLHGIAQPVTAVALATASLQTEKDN
# Procedure, shortened: as §1
# ERG = target: T4, ERG (Homo sapiens, UniProt P11308 1-479)
# T4 sequence: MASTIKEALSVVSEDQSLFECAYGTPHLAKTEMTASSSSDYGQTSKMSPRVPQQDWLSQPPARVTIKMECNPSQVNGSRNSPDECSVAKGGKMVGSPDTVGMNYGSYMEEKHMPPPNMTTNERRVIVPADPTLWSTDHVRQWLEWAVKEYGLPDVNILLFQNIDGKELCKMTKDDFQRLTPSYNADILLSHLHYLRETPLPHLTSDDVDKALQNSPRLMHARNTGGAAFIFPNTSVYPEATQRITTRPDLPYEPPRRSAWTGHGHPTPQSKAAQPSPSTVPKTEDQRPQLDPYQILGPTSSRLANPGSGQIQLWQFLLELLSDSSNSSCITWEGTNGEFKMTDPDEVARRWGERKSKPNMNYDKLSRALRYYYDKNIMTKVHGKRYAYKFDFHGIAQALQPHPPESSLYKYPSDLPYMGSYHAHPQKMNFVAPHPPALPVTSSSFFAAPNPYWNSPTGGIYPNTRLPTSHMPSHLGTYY
# Procedure, shortened: as §1
# ELF1 = ELF1 (Homo sapiens, UniProt P32519 1-619)
# Procedure, shortened: as §1
# EHF = target: T5, EHF (Homo sapiens, UniProt Q9NZC4 1-300)
# T5 sequence: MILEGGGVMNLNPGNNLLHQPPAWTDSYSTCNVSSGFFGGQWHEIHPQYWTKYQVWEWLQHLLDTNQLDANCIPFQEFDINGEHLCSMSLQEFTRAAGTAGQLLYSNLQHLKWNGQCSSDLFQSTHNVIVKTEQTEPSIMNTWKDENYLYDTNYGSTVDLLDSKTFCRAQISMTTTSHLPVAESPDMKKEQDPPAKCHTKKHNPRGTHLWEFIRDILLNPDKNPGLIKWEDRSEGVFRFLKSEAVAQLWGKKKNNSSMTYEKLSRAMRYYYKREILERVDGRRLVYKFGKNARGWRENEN
# Procedure, shortened: as §1
# SPI1 = SPI1 (Homo sapiens, UniProt P17947 1-270)
# Procedure, shortened: as §1
# SPIB = SPIB (Homo sapiens, UniProt Q01892 1-262)
# Procedure, shortened: as §1
# FEV = target: T6, FEV (Homo sapiens, UniProt Q99581 1-238)
# T6 sequence: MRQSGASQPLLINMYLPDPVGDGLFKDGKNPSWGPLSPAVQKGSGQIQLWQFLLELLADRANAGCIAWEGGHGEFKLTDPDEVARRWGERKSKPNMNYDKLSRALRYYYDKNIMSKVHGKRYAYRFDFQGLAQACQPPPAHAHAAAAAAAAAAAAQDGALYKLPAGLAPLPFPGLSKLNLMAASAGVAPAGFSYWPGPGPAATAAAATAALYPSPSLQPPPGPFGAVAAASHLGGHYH
# Procedure, shortened: as §1
# ETV5 = ETV5 (Homo sapiens, UniProt P41161 1-510)
# Procedure, shortened: as §1
# ELF4 = ELF4 (Homo sapiens, UniProt Q99607 1-663)
# Procedure, shortened: as §1
# ETV1 = ETV1 (Homo sapiens, UniProt P50549 1-477)
# Procedure, shortened: as §1
# ERF = target: T7, ERF (Homo sapiens, UniProt P50548 1-548)
# T7 sequence: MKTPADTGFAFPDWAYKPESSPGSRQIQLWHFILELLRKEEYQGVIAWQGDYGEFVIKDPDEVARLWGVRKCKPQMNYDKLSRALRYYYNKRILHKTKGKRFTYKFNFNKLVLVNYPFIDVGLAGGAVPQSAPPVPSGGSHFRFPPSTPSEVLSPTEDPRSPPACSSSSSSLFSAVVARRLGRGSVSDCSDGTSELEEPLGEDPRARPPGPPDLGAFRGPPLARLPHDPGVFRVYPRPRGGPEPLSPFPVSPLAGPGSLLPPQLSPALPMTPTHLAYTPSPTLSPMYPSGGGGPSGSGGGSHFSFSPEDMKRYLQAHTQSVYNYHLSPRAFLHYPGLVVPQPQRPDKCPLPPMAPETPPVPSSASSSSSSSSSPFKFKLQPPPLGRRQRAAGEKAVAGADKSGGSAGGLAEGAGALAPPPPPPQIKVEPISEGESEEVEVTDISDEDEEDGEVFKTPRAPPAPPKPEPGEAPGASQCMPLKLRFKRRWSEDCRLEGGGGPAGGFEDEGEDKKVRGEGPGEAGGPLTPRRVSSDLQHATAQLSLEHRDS
# Procedure, shortened: as §1
# ETV3L = target: T8, ETV3L (Homo sapiens, UniProt Q6ZN32 1-361)
# T8 sequence: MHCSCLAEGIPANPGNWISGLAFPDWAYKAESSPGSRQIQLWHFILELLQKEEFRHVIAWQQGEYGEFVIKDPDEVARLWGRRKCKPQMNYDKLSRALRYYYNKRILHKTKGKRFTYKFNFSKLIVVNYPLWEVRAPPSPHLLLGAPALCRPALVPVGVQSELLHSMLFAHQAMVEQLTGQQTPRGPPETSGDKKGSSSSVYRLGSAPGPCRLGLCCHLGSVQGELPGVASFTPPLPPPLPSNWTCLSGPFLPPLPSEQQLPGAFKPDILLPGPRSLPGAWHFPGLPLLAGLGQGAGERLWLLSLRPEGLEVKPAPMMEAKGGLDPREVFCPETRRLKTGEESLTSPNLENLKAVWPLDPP
# Procedure, shortened: as §1
# ETS2 = target: T9, ETS2 (Homo sapiens, UniProt P15036 1-469)
# T9 sequence: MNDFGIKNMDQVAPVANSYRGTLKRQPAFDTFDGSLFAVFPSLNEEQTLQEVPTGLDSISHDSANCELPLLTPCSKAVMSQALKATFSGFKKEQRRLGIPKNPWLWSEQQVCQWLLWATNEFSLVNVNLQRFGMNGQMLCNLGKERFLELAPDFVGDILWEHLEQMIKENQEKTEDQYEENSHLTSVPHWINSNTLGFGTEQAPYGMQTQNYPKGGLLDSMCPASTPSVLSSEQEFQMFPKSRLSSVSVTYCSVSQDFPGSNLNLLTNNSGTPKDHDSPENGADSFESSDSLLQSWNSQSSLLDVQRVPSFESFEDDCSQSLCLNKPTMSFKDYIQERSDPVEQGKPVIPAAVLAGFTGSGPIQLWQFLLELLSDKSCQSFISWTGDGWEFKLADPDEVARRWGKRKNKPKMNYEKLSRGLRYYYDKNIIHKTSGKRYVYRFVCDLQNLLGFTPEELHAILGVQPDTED
# Procedure, shortened: as §1
# SPDEF = target: T10, SPDEF (Homo sapiens, UniProt O95238 1-335)
# T10 sequence: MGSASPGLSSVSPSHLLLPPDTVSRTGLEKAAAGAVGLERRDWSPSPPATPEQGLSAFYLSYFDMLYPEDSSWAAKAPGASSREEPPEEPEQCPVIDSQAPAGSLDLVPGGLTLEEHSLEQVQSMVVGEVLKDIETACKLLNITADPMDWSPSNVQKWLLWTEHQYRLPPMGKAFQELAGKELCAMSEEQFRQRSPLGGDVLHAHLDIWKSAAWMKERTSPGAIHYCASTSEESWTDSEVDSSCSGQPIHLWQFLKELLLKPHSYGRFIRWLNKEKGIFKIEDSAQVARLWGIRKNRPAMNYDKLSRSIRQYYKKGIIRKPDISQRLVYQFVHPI
# Procedure, shortened: as §1
# ETV3 = target: T11, ETV3 (Homo sapiens, UniProt P41162-2 1-143)
# T11 sequence: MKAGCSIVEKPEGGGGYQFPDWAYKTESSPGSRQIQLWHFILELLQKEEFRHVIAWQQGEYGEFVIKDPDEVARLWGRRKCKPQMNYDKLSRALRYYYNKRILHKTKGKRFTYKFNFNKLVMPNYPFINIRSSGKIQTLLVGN
# Procedure, shortened: as §1
# ETV6 = ETV6 (Homo sapiens, UniProt P41212 1-452)
# Procedure, shortened: as §1
# Sequence of ETV6 (P41212 whole entry): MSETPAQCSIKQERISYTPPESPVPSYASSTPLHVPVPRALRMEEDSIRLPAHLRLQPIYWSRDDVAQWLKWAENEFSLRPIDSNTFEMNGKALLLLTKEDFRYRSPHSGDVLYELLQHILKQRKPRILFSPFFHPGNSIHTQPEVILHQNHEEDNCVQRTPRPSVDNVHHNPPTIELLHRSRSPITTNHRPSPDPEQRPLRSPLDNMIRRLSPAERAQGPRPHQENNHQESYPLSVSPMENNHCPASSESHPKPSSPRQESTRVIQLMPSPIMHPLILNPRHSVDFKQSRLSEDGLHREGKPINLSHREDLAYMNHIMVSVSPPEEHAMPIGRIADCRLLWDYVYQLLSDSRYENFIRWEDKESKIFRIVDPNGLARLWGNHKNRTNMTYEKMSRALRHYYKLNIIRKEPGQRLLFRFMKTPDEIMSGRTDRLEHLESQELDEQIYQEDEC
# Sequence of ELF4 (Q99607 whole entry): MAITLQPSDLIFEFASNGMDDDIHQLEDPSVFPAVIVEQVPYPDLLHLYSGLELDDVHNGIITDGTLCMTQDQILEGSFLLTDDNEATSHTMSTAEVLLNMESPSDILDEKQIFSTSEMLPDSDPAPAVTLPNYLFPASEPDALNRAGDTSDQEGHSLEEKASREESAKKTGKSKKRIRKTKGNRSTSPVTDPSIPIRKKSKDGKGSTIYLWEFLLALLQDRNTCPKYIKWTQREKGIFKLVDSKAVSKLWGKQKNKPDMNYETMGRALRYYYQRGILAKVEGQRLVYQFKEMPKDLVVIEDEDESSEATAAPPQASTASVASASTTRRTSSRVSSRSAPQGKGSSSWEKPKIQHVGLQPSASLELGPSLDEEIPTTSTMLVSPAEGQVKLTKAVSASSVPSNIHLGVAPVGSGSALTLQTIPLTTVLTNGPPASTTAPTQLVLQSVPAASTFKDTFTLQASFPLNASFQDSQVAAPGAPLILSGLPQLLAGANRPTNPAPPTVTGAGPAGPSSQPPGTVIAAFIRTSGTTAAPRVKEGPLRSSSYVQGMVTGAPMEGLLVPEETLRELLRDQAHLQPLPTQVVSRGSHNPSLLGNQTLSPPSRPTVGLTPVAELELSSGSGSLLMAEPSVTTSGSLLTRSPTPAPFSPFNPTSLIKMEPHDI
# Sequence of ETV1 (P50549 whole entry): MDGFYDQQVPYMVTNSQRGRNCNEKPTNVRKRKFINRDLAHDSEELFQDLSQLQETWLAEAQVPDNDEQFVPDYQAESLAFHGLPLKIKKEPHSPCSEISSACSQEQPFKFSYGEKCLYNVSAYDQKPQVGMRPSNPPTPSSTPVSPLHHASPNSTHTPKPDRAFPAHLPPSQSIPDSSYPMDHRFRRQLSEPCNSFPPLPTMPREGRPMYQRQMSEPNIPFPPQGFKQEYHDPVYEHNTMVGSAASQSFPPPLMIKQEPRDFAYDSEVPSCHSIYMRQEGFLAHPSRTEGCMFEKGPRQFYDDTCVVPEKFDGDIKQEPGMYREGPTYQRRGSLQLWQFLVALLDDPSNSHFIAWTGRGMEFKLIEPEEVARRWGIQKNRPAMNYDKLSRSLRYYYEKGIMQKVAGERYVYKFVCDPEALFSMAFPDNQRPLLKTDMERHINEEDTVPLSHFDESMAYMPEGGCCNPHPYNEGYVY
# Sequence of SPIB (Q01892 whole entry): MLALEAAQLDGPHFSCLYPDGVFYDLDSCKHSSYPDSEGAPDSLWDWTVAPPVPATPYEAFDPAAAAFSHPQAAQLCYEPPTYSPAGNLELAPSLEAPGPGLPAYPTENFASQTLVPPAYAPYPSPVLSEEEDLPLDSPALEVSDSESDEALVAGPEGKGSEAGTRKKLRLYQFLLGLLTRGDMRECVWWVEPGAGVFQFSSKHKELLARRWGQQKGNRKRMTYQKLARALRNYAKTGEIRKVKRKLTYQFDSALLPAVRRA
# Sequence of ELF1 (P32519 whole entry): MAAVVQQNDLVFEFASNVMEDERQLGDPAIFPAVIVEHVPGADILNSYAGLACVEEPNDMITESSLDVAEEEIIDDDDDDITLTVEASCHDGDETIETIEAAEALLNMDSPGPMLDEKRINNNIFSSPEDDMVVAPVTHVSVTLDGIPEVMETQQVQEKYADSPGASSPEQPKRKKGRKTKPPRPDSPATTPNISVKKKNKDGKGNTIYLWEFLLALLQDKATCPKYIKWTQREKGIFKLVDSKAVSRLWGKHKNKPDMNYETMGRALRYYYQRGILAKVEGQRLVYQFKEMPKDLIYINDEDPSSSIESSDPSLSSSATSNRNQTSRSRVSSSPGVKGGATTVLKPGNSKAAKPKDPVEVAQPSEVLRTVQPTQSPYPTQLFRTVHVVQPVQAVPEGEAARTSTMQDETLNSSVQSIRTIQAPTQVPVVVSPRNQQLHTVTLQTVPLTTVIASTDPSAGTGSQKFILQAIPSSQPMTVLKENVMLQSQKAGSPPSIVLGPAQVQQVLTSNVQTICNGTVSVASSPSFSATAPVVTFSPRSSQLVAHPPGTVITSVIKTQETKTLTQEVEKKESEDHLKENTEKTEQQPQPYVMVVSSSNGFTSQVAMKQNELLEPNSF
# Sequence of ETV5 (P41161 whole entry): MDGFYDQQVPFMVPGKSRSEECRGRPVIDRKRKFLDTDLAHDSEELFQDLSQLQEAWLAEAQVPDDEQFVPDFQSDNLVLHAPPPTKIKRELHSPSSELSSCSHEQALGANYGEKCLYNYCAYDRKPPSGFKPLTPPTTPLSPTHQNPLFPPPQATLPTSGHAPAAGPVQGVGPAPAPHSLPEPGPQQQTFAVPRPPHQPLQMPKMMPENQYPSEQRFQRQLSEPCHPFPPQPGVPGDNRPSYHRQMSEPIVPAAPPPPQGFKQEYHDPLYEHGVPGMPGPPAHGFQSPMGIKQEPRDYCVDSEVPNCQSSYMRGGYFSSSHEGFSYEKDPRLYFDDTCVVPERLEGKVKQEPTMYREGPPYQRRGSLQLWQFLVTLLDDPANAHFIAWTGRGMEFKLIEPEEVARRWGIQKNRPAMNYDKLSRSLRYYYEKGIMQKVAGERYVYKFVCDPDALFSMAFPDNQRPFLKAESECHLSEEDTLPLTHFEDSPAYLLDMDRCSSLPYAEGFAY
sequence,measurement,setting,value
ATGCAG,binding signal,FLI1,"1.09 fold enrichment (6-mer frequency, TF over GST control)"
same,binding signal,ELK1,"1.04 fold enrichment (6-mer frequency, TF over GST control)"
same,binding signal,GABPA,"1.14 fold enrichment (6-mer frequency, TF over GST control)"
same,binding signal,ERG,"1.09 fold enrichment (6-mer frequency, TF over GST control)"
same,binding signal,ELF1,"1.03 fold enrichment (6-mer frequency, TF over GST control)"
same,binding signal,EHF,"1.08 fold enrichment (6-mer frequency, TF over GST control)"
same,binding signal,SPI1,"1.06 fold enrichment (6-mer frequency, TF over GST control)"
same,binding signal,SPIB,"1.22 fold enrichment (6-mer frequency, TF over GST control)"
same,binding signal,FEV,"1.11 fold enrichment (6-mer frequency, TF over GST control)"
same,binding signal,ETV5,"1.05 fold enrichment (6-mer frequency, TF over GST control)"
same,binding signal,ELF4,"1.05 fold enrichment (6-mer frequency, TF over GST control)"
same,binding signal,ETV1,"1.1 fold enrichment (6-mer frequency, TF over GST control)"
same,binding signal,ERF,"1.22 fold enrichment (6-mer frequency, TF over GST control)"
same,binding signal,ETV3L,"1.08 fold enrichment (6-mer frequency, TF over GST control)"
same,binding signal,ETS2,"1.11 fold enrichment (6-mer frequency, TF over GST control)"
same,binding signal,SPDEF,"1.05 fold enrichment (6-mer frequency, TF over GST control)"
same,binding signal,ETV3,"1.06 fold enrichment (6-mer frequency, TF over GST control)"
same,binding signal,ETV6,"1.06 fold enrichment (6-mer frequency, TF over GST control)"

# Source: publication PMC7862700, “An all-to-all approach to the identification of sequence-specific readers for epigenetic DNA modifications on cytosine”
